Measured values reported in PubChem BioAssay AID1578 (Sanford-Burnham Center for Chemical Genomics, 2009).
Several values for one entry are separate records, joined by “and”; a condition that tells them apart may be missing. Identical values can stand only once. About 3,000 (1%) of roughly 290,000 compounds were called active. The full list was thinned out, with actives kept by preference. A number with no mark means an inactive call. Rule as the data show it: active = inhibition mostly above about 36% (no sharp cut-off); inactive = mostly below about 34%.

Experiment: inhibition of NOD1-driven NF-kB reporter – cell-based, luminescence, uHTS, primary screen (AID 1578);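 also: HEK-293T reporter cells stimulated with the NOD1 agonist gamma-tri-DAP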
Conditions: NOD1-driven NF-kB luciferase reporter cells, at 4 µM, active compounds read high

Row | Compound | inhibition
1 | COc1ccccc1OCCCn1cc(C(=O)c2ccco2)c2ccccc21 | 3.3%
2 | CC(C)c1ccc(N2C(=O)NC(=O)/C(=C/C=C/c3ccco3)C2=O)cc1 | 56.9%
3 | OC(CN1CCC(c2c[nH]c3ccccc23)CC1)C(F)(F)F (configuration not stated) | 1.1%
4 | Cc1cc(/C=C2\C(=O)NC(=O)N(C)C2=O)c(C)n1-c1ccc2c(c1)OCO2 | -6.1%
5 | C=C(CC1CC(O)[C@]2(C)OC3CC4OC5C[C@]6(C)O[C@]7(C)CCC8OC9C[C@]%10(C)OC%11C(C)=CC(=O)OC%11CC%10OC9C[C@@H](C)C8OC7CC6O[C@]5(C)C/C=C\C4OC3CC2O1)C(=O)O (some centres not stated) | -18.2%
6 | CC1(C)C[C@H]2C=C(C=O)[C@]3(C=O)C[C@]3(C)[C@H]2C1 | 106% (active)
7 | Cc1c(P(=S)(c2ccccc2)c2ccccc2)[n+]2ccccc2n1C | -18.7%
8 | C[C@H]1CCC[C@H](O)CCCCCc2cc(O)cc(O)c2C(=O)O1 | 71.9% (active)
9 | CCCCCn1c(=O)c(C(=O)Nc2ccccn2)c(O)c2ccccc21 | -4.7%
10 | Cc1ccc(OCC(=O)N2CCN(C3CCC(c4ccccc4)CC3)CC2)cc1 (configuration not stated) | -32.4%
11 | O=c1c2ccccc2nc(-c2ccccc2)n1-c1ccccc1O | -8.3%
12 | COc1ccccc1[As](=O)(O)CC(O)COc1ccc(Cl)cc1Cl (configuration not stated) | -11%
13 | O=[N+]([O-])c1ccc(Nc2ccccc2)cc1 | 26.1%
14 | O=[N+]([O-])c1ccccc1CNCCc1c[nH]c2ccccc12 | -15.3%
15 | O=C1CN(C(=O)CN2CCCCC2)C(c2ccccc2)c2cc(Br)ccc2N1 (configuration not stated) | -24.1%
16 | O=C(CN1CC=C(c2ccccc2)CC1)Nc1c(Cl)cccc1Cl | 30.6%
17 | CC(C)c1oc(=O)cc2c1[C@@H](O)[C@H]1OC(=O)[C@@]3(C)CC[C@@H](O)[C@@]2(C)C13 (some centres not stated) | -5.4%
18 | COc1cccc(Oc2coc3cc(OC(=O)N(C)C)ccc3c2=O)c1 | 6.2%
19 | Cn1cnnc1Sc1cc(N2CCNCC2)ccc1[N+](=O)[O-] | -17.2%
20 | C=C(CO)CC1CC(O)[C@]2(C)OC3CC4OC5C[C@]6(C)O[C@]7(C)CCC8OC9C[C@]%10(C)OC%11C(C)=CC(=O)OC%11CC%10OC9C[C@@H](C)C8OC7CC6O[C@]5(C)C/C=C\C4OC3CC2O1 (some centres not stated) | -6.2%
21 | CC(C)c1ccc(N2C(=O)NC(=O)/C(=C\C=C\c3ccco3)C2=O)cc1 | 78.9% (active)
22 | Cc1nc2cc(C(F)(F)F)ccc2n1C1CCN(Cc2nnnn2Cc2ccc3c(c2)OCO3)CC1 | 62.6% (active)
23 | Cc1ccc(C)c(NP(=O)(Oc2ccccc2)Oc2ccccc2)c1 | 48.1% (active)
24 | C=CCn1c(O)c(/C=C2/C=CC=N2)c(=O)[nH]c1=O | -27.6%
25 | Cc1ccc(N2C(=O)NC(=O)/C(=C\C=C\c3ccco3)C2=O)cc1C | 48.7%
26 | Cc1c(N=Nc2c(O)[nH]c(=S)[nH]c2=O)c(=O)n(-c2ccccc2)n1C | 12.7%

Row | Compound | inhibition
27 | S=C(NCCc1ccccc1)NCCc1cnc[nH]1 | 0.7%
28 | COC(=O)C1=Nc2ccccc2/C1=C\c1c(O)n(-c2ccc(OC)cc2)c(=O)[nH]c1=O | 9.9%
29 | Cc1ccccc1-n1c(O)c(C=NCCN2CCOCC2)c(=O)[nH]c1=O | -5.7%
30 | O=C(Nc1cccc(C(F)(F)F)c1)c1cccn(Cc2ccc3c(c2)OC(F)(F)O3)c1=O | 35.6%
31 | CN(C)CC1CSCCC1(O)c1ccccc1 (configuration not stated) | -5.3%
32 | COc1cc2c(cc1OC)[C@@H]1C(=O)c3ccc4c(c3O[C@@H]1CO2)C[C@H](C(C)C)O4 | 58.9% (active)
33 | CN(C)CC1Oc2ccccc2OC1(O)c1ccccc1 (configuration not stated) | 56.4% (active)
34 | CC(C)c1ccc(NC(=O)CCNC(=O)N2C[C@H]3C[C@@H](C2)c2cccc(=O)n2C3)cc1 | -6.2%
35 | O=C(c1ccco1)c1cn(Cc2ccccc2Cl)c2ccccc12 | 19.5%
36 | COc1ccc(CC(=O)N2C[C@H]3C[C@@H](C2)c2cccc(=O)n2C3)cc1 | 24.2%
37 | CC(C)(C)NC(=S)/N=C(\N)N[N+](=O)[O-] | -21.7%
38 | CN1CCN(/N=C/c2c[nH]c3ccccc23)CC1 | -2.1%
39 | CCCCn1c(O)c(/C=C2/C=CC=N2)c(=O)[nH]c1=O | -7.3%
40 | O=C(CN1CCCC1)Nc1ccc(Cl)cc1C(=O)c1ccccc1 | -5.6%
41 | CC12CC[C@H]3[C@@H](CCC4(O)C[C@H](O)CCC34/C=N/NC(=O)c3ccccc3F)C1(O)CCC2C1=CC(=O)OC1 (some centres not stated) | -9.8%
42 | CCC(=NCCO)c1c(O)n(-c2ccccc2)c(=O)[nH]c1=O | 11.4%
43 | COc1cc(CC2C(=O)N(C)C(=O)N(C)C2=O)ccc1OCc1ccccc1 | -15.9%
44 | O=[N+]([O-])c1ccc(NC2CCN(Cc3ccccc3)CC2)c2ccncc12 | -6.9%
45 | CC1CCC[C@H](O)CCCCCc2cc(O)cc(O)c2C(=O)O1 (some centres not stated) | -20.3% and 0.8%
46 | O=c1cccc2n1CC1CC2CN(Cc2cccc(Cl)c2Cl)C1 (configuration not stated) | 63.8% (active)
47 | Cn1c(O)c(C=Nc2ccccc2-c2ccccc2)c(=O)n(C)c1=O | -12.2%
48 | Cc1csc(=N)n1Cc1ccccc1 | -19.9%
49 | C[C@H]1O[C@@H](O[C@H]2[C@@H](O)C[C@H](O[C@H]3[C@@H](O)C[C@H](O[C@H]4CC[C@@]5(C)[C@H](CC[C@@H]6[C@@H]5CC[C@]5(C)[C@@H](C7=CC(=O)OC7)CC[C@]65O)C4)O[C@@H]3C)O[C@@H]2C)C[C@H](O)[C@@H]1O | 105% (active)
50 | CN(C)c1ccc(C(=O)N/N=C/C23CC[C@@H](O)CC2(O)CC[C@@H]2[C@@H]3CCC3(C)C(C4=CC(=O)OC4)CCC23O)cc1 (some centres not stated) | 45% (active)
51 | CC(C)=CCc1c(O)cc2c(c1O)C(=O)CC(c1ccc(O)cc1)O2 (configuration not stated) | 5.8%
52 | Cc1ccc2c(c1)C1CN(C)CCC1N2C(=S)Nc1cccnc1 (configuration not stated) | -34%

Row | Compound | inhibition
53 | CNCC(C)c1ccccc1 (configuration not stated) | -8.7%
54 | O=C(NCc1ccccc1)c1cccn(Cc2ccccc2)c1=O | 2.3%
55 | Cc1nc2cc(C(F)(F)F)ccc2n1C1CCN(Cc2nnnn2Cc2cccs2)CC1 | -21.1%
56 | COc1ccc(Cl)cc1C(=O)C1CCCN(Cc2cnc(C)s2)C1 (configuration not stated) | -27.2%
57 | Cc1ccc(Cn2nc(C)c(C=O)c2Cl)cc1 | -42.4%
58 | COc1cc(C(=O)N/N=C/C23CC[C@@H](O)CC2(O)CC[C@@H]2[C@@H]3CCC3(C)C(C4=CC(=O)OC4)CCC23O)ccc1O (some centres not stated) | -5.4%
59 | COc1ccc(-n2nc(C(=O)NCC(=O)N3CCC4(CC3)OCCO4)c3ccccc3c2=O)cc1 | -47.4%
60 | O=C(CCCc1ccccc1)NCCc1cnc[nH]1 | -15.9%
61 | O=[N+]([O-])c1ccc(NC2CCCC2)c2ccncc12 | 40.7%
62 | O=C1NC(=O)N(CCc2ccc(F)cc2)C(=O)/C1=C/c1cccs1 | 12.9%
63 | CC1CCC(C(C)C)C(OC(=O)COC(=O)c2ccccc2N)C1 (configuration not stated) | 79.2% (active)
64 | Cc1cccnc1-n1c(-c2ccco2)nc2ccccc2c1=O | -8.5%
65 | O=c1[nH]c(=S)n(C2CC2)c(O)c1C=NCC1CCCO1 (configuration not stated) | -13.4%
66 | COCc1cc(OC(=O)N(C)C)nc2c1c(C)nn2C | -6.7%
67 | CC(C)[C@]12O[C@H]1[C@@H]1O[C@]13[C@]1(O[C@H]1C[C@H]1C4=C(CC[C@@]13C)C(=O)OC4)[C@@H]2O | 107% (active)
68 | COc1ccc(CNCCc2c(C)[nH]c3ccc(OC(F)(F)F)cc23)c(OC)c1 | 5.5%
69 | CNS(=O)(=O)c1ccc(N=Cc2c(O)n(-c3cccc(C)c3)c(=O)[nH]c2=O)cc1 | -26.7%
70 | COC(=O)C1CN(C#N)N(c2ccc(Cl)cc2)C12c1ccccc1-c1ccccc12 (configuration not stated) | -10.3%
71 | CN1CCC(c2c[nH]c3ccccc23)C1 (configuration not stated) | 34.9% (active)
72 | O=C(CCc1ccc(O)cc1)N1C[C@H]2C[C@@H](C1)c1cccc(=O)n1C2 | 9.1%
73 | Cc1nn(Cc2ccccc2Cl)c(Cl)c1C(=O)OCC(=O)NCc1ccco1 | 2.8%
74 | CCOC(=O)c1[nH]ncc1CN1CCCC(C(=O)c2cccc(Cl)c2)C1 (configuration not stated) | -5.2%
75 | CN1CCN(Cc2cc(C(C)(C)C)c(O)c(C(C)(C)C)c2)CC1 | 16.1%
76 | O=P(Nc1ccccc1)(Nc1ccccc1)Oc1ccccc1 | -0.3%
77 | CCOc1ccc(-n2c(O)c(N=Nc3ccc([N+](=O)[O-])cc3)c(=O)[nH]c2=O)cc1 | -17.8%
